Consider five compounds from PubChem BioAssay (EPA / NIEHS).

The source made the active and inactive calls. How the source made its calls: active means hit-call score of the fitted dose curve at least 0.9, where 1 is the maximum; inconclusive means response in the unintended direction; inactive means score below 0.9.

human Dual Specificity Protein Phosphatase 3 (DUSP3), DUSP3 (gene 1845), sequence (P51452 whole entry, looked up): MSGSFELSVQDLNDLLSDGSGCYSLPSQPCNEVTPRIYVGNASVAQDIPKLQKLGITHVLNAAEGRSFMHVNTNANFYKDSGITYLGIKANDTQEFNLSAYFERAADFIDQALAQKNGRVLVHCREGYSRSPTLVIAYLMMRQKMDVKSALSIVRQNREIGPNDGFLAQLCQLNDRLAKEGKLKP

This test concerns the target human Dual Specificity Protein Phosphatase 3 (DUSP3), DUSP3 (gene 1845) (UniProt P51452). In words: NVS_ENZ_hDUSP3: NovaScreen (NVS) Enzymatic Assay for human Dual Specificity Protein Phosphatase 3 (DUSP3) (AID 2283152). The procedure, abridged:
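Cell-free assay with recombinant human DUSP3 and fluorogenic substrate, read by fluorescence intensity. Primary screen ran duplicate at 25 uM; actives followed up in concentration series; loss of signal versus DMSO scored.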
Consider `CCCCCCCCOC(=O)c1ccccc1C(=O)OCCCCCCCC`, for which the compound was called inactive.
One may read the AC50 as the concentration at which the activity in the assay is half-maximal. With `ClC1=C(Cl)[C@]2(Cl)[C@@H]3[C@@H]4C[C@@H]([C@H]5O[C@@H]45)[C@@H]3[C@@]1(Cl)C2(Cl)Cl`, the half-maximal activity concentration (AC50) is 46.6 µM (active).
As to `CCCCCCCCCc1ccc(O)cc1`, the AC50 was 13.2 µM (active).
Consider `O=C(O)C(F)(F)C(F)(F)C(F)(F)C(F)(F)C(F)(F)C(F)(F)C(F)(F)C(F)(F)C(F)(F)F`, for which the AC50 was 13 µM (active).
`CCCCCCCCCC[N+](C)(C)CCCCCCCCCC`: the AC50 was 26.3 µM (active).
